Outcome and AC50 data for five compounds are collected here from PubChem BioAssay (EPA / NIEHS).

Experiment [1] in a line: ATG_TAL_CIS: Attagene CIS-FACTORIAL HepG2 Assay for human TAL Basal Promoter (AID 2282966; active = hit-call score of the fitted dose curve at least 0.9, where 1 is the maximum; inactive = score below 0.9;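 also: background control endpoint measuring basal TAL promoter reporter mRNA not a specific factor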). Conditions: HepG2 Attagene cis-factorial TAL promoter reporter; actives raise or lower the signal. In short, it runs like this: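 HepG2, transient MRTU transfection, 24 h compound exposure; RNA → oligo(dT) RT → PCR → 6-FAM primer extension → HpaI digest → CE fluorescence. Bidirectional curve fit vs DMSO. Background-control readout.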

Experiment [2] is described as follows: ATG_TGFb_CIS: Attagene CIS-FACTORIAL HepG2 Assay for human Transforming Growth Factor (TGF) (AID 2282967; active = hit-call score of the fitted dose curve at least 0.9, where 1 is the maximum; inactive = score below 0.9). The following applies: HepG2 Attagene CIS TGFb reporter, mRNA transcription; actives raise or lower the signal. In short, it runs like this: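 Endogenous TGFB1-linked transcription factor activity read as reporter mRNA via RT-PCR and capillary electrophoresis, 24 h after dosing transiently transfected HepG2 cells. Gain or loss of signal fitted relative to DMSO.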

Experiment [3] in a line: ATG_VDRE_CIS: Attagene CIS-FACTORIAL HepG2 Assay for human Vitamin D Receptor Element (VDRE) (AID 2282968; active = hit-call score of the fitted dose curve at least 0.9, where 1 is the maximum; inactive = score below 0.9). Conditions: HepG2 VDRE cis-reporter transcription, actives raise or lower the signal. In short, it runs like this: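 Readout is VDRE-driven reporter mRNA reflecting endogenous factor activity in human HepG2 cells, sampled 24 h post-dose. Quantification used labelled RT-PCR products separated by capillary electrophoresis; bidirectional analysis relative to DMSO.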

For experiment [4], the target named is Nuclear receptor subfamily 1 group I member 3 (Homo sapiens) (UniProt Q14994). Briefly: ATG_CAR_TRANS: Attagene TRANS-FACTORIAL HepG2 Assay for human Constitutive Androstane Receptor (CAR) (AID 2282969).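 Also: activators raise reporter mRNA above DMSO so AC50 marks induction.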 The following applies: HepG2 Attagene TRANS-FACTORIAL CAR reporter. An outline of the steps: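 Signal is reporter mRNA induction relative to DMSO, measured 24 h after dosing by RT-PCR with fluorescent primer extension and capillary electrophoresis. Human HepG2 liver cells carried transiently transfected chimeric NR-Gal4/GAL4-UAS reporter constructs.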

The target of experiment [5] is X-box-binding protein 1 (Homo sapiens) (UniProt P17861). Briefly: ATG_Xbp1_CIS: Attagene CIS-FACTORIAL HepG2 Assay for human X-box Binding Protein 1 (XBP1) (AID 2282972; active = hit-call score of the fitted dose curve at least 0.9, where 1 is the maximum; inactive = score below 0.9). The following applies: HepG2 XBP1 cis-element reporter, Attagene multiplex; actives raise or lower the signal. An outline of the steps: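 Reporter transcripts were quantified by RT-PCR with fluorescent primer extension and capillary electrophoresis after 24 h chemical exposure. Cells: transiently transfected HepG2 carrying cis-regulated reporter constructs; data fitted bidirectionally relative to DMSO.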

Experiment [6] is described as follows: ATG_M_19_TRANS: Attagene TRANS-FACTORIAL HepG2 Assay for M19 Transcription Factor (Internal Marker) (AID 2282974). Conditions: HepG2 Attagene TRANS-FACTORIAL M19 internal marker reporter. An outline of the steps:
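HepG2 transiently transfected with GAL4-UAS multiplex reporter constructs, exposed 24 h; reporter RNA quantified by RT-PCR, 6-FAM labeling, HpaI digestion and capillary electrophoresis; internal background marker fitted upward versus DMSO.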

Experiment [7] in a line: ATG_GAL4_TRANS: Attagene TRANS-FACTORIAL HepG2 Assay for GAL4 (Internal Marker) (AID 2282976). The following applies: HepG2 Attagene TRANS GAL4 internal marker reporter. In short, it runs like this: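 RT-PCR/capillary electrophoresis readout of reporter mRNA. HepG2, transient MRTU transfection (GAL4-UAS reporters), 24 h compound exposure. Background-control endpoint, positive direction vs DMSO baseline.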

The target of experiment [8] is Estrogen-related receptor gamma (Homo sapiens) (UniProt P62508). Briefly: ATG_ERRg_TRANS: Attagene TRANS-FACTORIAL HepG2 Assay for human Estrogen-Related Receptor gamma (ERRg) (AID 2282977).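 Also: hits increase reporter signal over DMSO so potencies reflect activators.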 The following applies: HepG2 Attagene TRANS reporter, ERRg transactivation. In short, it runs like this: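 Exogenous NR-Gal4 chimera activity measured as reporter transcript induction after 24 h in transiently transfected HepG2 cells. RNA reverse-transcribed, PCR-amplified, 6-FAM-labelled and resolved by capillary electrophoresis; increase over DMSO baseline.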

Experiment [9] concerns the target Nuclear receptor subfamily 4 group A member 2 (Homo sapiens) (UniProt P43354). Briefly: ATG_NURR1_TRANS: Attagene TRANS-FACTORIAL HepG2 Assay for human Nuclear Receptor Related Protein 1 (NURR1) (AID 2282985). The following applies: HepG2 Attagene TRANS reporter, mRNA readout. An outline of the steps: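 Reporter transcript induction, measured by RT-PCR with fluorescent labelling, HpaI digestion and capillary electrophoresis, after 24 hr dosing of human HepG2 cells transiently expressing an exogenous NR-Gal4 fusion with GAL4-UAS-driven reporters; DMSO as baseline.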

In experiment [10] the target is Transcriptional activator Myb (Homo sapiens) (UniProt P10242). Briefly: ATG_Myb_CIS: Attagene CIS-FACTORIAL HepG2 Assay for human Myeloblastosis (Myb) Proto-Oncogene Transcription Factor (AID 2282986; active = hit-call score of the fitted dose curve at least 0.9, where 1 is the maximum; inactive = score below 0.9). Conditions: HepG2 Attagene CIS-FACTORIAL Myb reporter transcription; actives raise or lower the signal. An outline of the steps:
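Transiently transfected HepG2 cells carrying a multiplexed cis-promoter reporter set report endogenous Myb activity after 24 h compound exposure. Reporter mRNA is read by RT-PCR with capillary electrophoresis of fluorescent products, fitted bidirectionally against DMSO.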

Experiment [11] concerns the target Nuclear respiratory factor 1 (Homo sapiens) (UniProt Q16656). Briefly: ATG_NRF1_CIS: Attagene CIS-FACTORIAL HepG2 Assay for human Nuclear Respiratory Factor 1 (NRF1) Orphan Gene (AID 2282987; active = hit-call score of the fitted dose curve at least 0.9, where 1 is the maximum; inactive = score below 0.9). The following applies: HepG2 NRF1 cis-element reporter, Attagene multiplex; actives raise or lower the signal. In short, it runs like this: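 HepG2 cells transiently transfected with multiple cis-regulated reporter units, exposed 24 h. Reporter mRNAs measured by RT-PCR, fluorescent labelling, HpaI digestion and capillary electrophoresis; bidirectional fitting against DMSO.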

Experiment [12] can be described thus: ATG_NFI_CIS: Attagene CIS-FACTORIAL HepG2 Assay for human Nuclear Factor I (NFI) (AID 2282989; active = hit-call score of the fitted dose curve at least 0.9, where 1 is the maximum; inactive = score below 0.9). The following applies: HepG2 cis-regulatory reporter, NFI response element transcription; actives raise or lower the signal. An outline of the steps:
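Reporter transcripts were measured by RT-PCR with fluorescent primer extension and capillary electrophoresis 24 h post-treatment. HepG2 cells carried transiently transfected cis-regulated reporter constructs reporting endogenous factor activity; gain or loss fitted against DMSO baseline.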

Experiment [13] addresses Bile acid receptor (Homo sapiens) (UniProt Q96RI1). Briefly: ATG_FXR_TRANS: Attagene TRANS-FACTORIAL HepG2 Assay for Farnesoid X Receptor (FXR) (AID 2282979).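 Also: hits raise reporter mRNA above DMSO so AC50 marks FXR activation.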 Conditions: HepG2 Attagene TRANS FXR-GAL4 reporter transcription. An outline of the steps:
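Read-out: fluorescent reporter transcripts quantified by capillary electrophoresis after RT-PCR of total RNA. Source cells were HepG2 transiently carrying chimeric NR-GAL4 plus GAL4-UAS reporter units, dosed 24 h. Activity fitted upward relative to DMSO baseline.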

Experiment [14] deals with Oxysterols receptor LXR-alpha (Homo sapiens) (UniProt Q13133). Briefly: ATG_LXRa_TRANS: Attagene TRANS-FACTORIAL HepG2 Assay for human Liver X Receptor alpha (LXRa) (AID 2282980). The following applies: HepG2 Attagene TRANS reporter, LXRa transactivation. An outline of the steps:
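Read-out: reporter transcript levels by RT-PCR plus capillary electrophoresis, fluorescence intensity. Transiently transfected HepG2, exogenous NR-GAL4 chimera, GAL4-UAS reporters; 24 h compound exposure. Activity = increase over DMSO negative control.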

The nature of experiment [15]: ATG_M_32_TRANS: Attagene TRANS-FACTORIAL HepG2 Assay for M32 Transcription Factor (Internal Marker) (AID 2282984).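 Also: transcript level of a background control reporter unit measured by RT-PCR and capillary electrophoresis.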 The following applies: HepG2 Attagene TRANS M32 internal marker reporter. An outline of the steps: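 Internal background reporter in transfected HepG2: after 24 h chemical exposure, RNA reverse-transcribed, reporter cDNA amplified, fluorescently labelled and HpaI-cut, then sized by capillary electrophoresis. Gain of signal fitted against DMSO control.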

Experiment [16] addresses Steroid hormone receptor ERR1 (Homo sapiens) (UniProt P11474). Briefly: ATG_ERRa_TRANS: Attagene TRANS-FACTORIAL HepG2 Assay for human Estrogen-Related Receptor alpha (ERRa) (AID 2282971). The following applies: HepG2 Attagene TRANS reporter, ERRa transactivation. An outline of the steps: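 Transfected HepG2, 24 h dosing, ERRa-Gal4 chimera driving GAL4-UAS reporter. Readout: reporter mRNA via RT-PCR plus capillary electrophoresis (fluorescence). Positive direction vs DMSO control.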

Experiment [17] concerns the target Glucocorticoid receptor (Homo sapiens) (UniProt P04150). Briefly: ATG_GR_TRANS: Attagene TRANS-FACTORIAL HepG2 Assay for human Glucocorticoid Receptor (GR) (AID 2282978).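 Also: activators score as hits since higher reporter transcript over DMSO is fitted.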 The following applies: HepG2 Attagene TRANS GR reporter, mRNA transcription. An outline of the steps: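 HepG2 cells transiently transfected with GAL4-UAS reporter units and exogenous GR-Gal4 chimera, dosed 24 h. Reporter mRNA by RT-PCR, FAM labeling, HpaI digest and capillary electrophoresis; gain-of-signal fit versus DMSO.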

Experiment [18] can be described thus: ATG_M_06_TRANS: Attagene TRANS-FACTORIAL HepG2 Assay for M06 Transcription Factor (Internal Marker) (AID 2282983). Conditions: HepG2 Attagene TRANS M06 internal marker reporter. In short, it runs like this: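 Read-out: fluorescent reporter cDNA fragments resolved by capillary electrophoresis after RT-PCR and HpaI cut. Source cells were HepG2 carrying transfected multi-reporter GAL4 constructs, dosed 24 h. Increase over DMSO control analysed.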

Experiment [19] addresses Oxysterols receptor LXR-beta (Homo sapiens) (UniProt P55055). Briefly: ATG_LXRb_TRANS: Attagene TRANS-FACTORIAL HepG2 Assay for human Liver X Receptor beta (LXRb) (AID 2282981). The following applies: HepG2 Attagene TRANS GAL4-LXRb reporter, mRNA. An outline of the steps: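 After 24 h chemical treatment of transfected HepG2 cells carrying exogenous NR-Gal4 chimeras, reporter mRNA was quantified by fluorescent RT-PCR and capillary electrophoresis; activity taken as increase over DMSO controls.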

The target in experiment [20] is Hepatocyte nuclear factor 4-alpha (Homo sapiens) (UniProt P41235). Briefly: ATG_HNF4a_TRANS: Attagene TRANS-FACTORIAL HepG2 Assay for human Hepatocyte Nuclear Factor 4 alpha (HNF4a) (AID 2282982). Conditions: HepG2 HNF4a transactivation reporter, mRNA readout. An outline of the steps: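 Activity of an exogenous HNF4a–Gal4 fusion scored as induced GAL4-UAS reporter transcripts after 24 h chemical exposure of transfected human HepG2 cells. Read-out via RT-PCR with 6-FAM labelling and capillary electrophoresis; rise over DMSO baseline.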

By AC50 is commonly meant the concentration at which the activity in the assay is half-maximal.

Each structure is given as a SMILES string. Results filed as inconclusive are left out. Calls of active or inactive are those of the source. The calls were made as follows, unless noted: active = hit-call score of the fitted dose curve at least 0.9, where 1 is the maximum; inconclusive = response in the unintended direction; inactive = score below 0.9.

Nuclear receptor subfamily 1 group I member 3 (Homo sapiens), sequence (Q14994 whole entry, looked up, the tested form may be a part): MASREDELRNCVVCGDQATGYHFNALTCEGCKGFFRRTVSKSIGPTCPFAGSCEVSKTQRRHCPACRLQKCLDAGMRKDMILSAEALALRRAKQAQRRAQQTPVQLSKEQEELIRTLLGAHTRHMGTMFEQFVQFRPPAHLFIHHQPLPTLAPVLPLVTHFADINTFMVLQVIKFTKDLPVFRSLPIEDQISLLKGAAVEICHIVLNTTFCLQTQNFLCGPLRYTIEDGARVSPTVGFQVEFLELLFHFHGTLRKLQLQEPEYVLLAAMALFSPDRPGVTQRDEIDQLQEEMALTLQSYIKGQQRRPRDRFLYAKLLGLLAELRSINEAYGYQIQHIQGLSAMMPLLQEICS
Oxysterols receptor LXR-alpha (Homo sapiens), sequence (Q13133 whole entry, looked up, the tested form may be a part): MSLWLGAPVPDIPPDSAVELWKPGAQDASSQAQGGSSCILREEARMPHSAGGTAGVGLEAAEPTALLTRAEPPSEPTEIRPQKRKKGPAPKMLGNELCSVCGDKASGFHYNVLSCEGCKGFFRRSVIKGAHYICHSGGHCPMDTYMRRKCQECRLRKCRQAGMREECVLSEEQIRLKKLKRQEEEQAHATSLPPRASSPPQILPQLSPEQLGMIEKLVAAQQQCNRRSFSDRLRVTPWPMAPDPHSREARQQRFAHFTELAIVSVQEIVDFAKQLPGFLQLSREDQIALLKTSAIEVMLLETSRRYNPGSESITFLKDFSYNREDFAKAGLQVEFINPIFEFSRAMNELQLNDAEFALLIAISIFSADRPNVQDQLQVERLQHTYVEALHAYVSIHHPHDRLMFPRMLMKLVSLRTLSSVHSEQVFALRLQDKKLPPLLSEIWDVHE
Estrogen-related receptor gamma (Homo sapiens), sequence (P62508 whole entry, looked up, the tested form may be a part): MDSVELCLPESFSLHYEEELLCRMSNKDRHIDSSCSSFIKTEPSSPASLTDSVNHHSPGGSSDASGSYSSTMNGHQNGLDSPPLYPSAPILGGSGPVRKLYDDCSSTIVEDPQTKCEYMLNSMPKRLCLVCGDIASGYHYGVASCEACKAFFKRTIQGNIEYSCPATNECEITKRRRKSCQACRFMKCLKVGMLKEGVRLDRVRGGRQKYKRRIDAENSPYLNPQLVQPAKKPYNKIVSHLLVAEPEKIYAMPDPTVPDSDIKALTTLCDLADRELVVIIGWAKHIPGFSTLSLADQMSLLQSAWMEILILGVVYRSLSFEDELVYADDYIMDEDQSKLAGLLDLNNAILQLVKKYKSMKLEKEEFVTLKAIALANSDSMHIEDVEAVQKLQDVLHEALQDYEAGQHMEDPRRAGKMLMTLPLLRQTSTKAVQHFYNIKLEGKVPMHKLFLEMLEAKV
Transcriptional activator Myb (Homo sapiens), sequence (P10242 whole entry, looked up): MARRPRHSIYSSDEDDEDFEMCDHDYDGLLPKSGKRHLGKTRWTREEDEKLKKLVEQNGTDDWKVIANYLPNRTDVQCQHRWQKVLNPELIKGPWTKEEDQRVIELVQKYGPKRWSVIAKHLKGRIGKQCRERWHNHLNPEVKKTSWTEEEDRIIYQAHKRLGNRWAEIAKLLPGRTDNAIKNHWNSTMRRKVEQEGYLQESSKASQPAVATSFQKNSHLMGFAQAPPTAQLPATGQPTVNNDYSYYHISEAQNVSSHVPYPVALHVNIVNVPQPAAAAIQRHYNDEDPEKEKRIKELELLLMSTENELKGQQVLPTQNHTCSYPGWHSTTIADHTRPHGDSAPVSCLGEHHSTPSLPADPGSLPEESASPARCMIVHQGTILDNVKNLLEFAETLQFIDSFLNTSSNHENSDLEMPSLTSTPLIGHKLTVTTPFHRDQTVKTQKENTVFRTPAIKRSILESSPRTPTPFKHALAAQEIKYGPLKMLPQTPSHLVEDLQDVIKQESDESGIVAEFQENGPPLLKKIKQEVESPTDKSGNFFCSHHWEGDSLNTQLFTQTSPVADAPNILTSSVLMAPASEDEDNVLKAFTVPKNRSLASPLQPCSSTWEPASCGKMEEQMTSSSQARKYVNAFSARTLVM
Nuclear respiratory factor 1 (Homo sapiens), sequence (Q16656 whole entry, looked up): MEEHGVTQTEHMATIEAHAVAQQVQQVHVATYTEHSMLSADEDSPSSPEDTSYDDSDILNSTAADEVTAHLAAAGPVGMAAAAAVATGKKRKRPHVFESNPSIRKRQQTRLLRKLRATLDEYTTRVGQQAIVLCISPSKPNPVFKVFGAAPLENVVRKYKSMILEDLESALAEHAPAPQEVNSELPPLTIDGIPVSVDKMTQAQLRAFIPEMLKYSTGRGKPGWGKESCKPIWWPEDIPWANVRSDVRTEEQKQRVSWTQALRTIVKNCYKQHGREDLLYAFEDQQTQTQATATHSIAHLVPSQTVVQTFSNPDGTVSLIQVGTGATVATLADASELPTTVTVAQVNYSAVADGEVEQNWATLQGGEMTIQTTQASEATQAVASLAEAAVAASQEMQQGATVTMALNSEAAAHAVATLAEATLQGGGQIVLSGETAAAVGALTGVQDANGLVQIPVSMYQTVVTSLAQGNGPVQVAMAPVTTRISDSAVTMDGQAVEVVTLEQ
Nuclear receptor subfamily 4 group A member 2 (Homo sapiens), sequence (P43354 whole entry, looked up, the tested form may be a part): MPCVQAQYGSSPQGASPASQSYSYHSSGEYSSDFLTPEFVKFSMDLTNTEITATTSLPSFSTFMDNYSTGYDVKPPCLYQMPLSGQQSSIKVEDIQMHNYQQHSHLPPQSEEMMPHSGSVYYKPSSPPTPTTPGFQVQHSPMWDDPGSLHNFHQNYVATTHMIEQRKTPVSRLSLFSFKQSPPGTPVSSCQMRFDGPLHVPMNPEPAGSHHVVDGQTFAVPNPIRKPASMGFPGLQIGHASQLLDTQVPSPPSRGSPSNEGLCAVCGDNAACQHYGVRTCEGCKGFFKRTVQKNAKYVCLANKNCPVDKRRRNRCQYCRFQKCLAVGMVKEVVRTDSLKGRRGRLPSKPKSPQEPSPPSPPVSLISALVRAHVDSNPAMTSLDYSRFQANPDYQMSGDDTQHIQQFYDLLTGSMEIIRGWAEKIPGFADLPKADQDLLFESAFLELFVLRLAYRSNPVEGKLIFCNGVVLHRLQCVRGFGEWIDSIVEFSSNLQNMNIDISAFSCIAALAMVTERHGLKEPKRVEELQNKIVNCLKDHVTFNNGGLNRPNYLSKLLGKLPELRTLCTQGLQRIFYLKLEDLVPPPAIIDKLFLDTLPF
X-box-binding protein 1 (Homo sapiens), sequence (P17861 whole entry, looked up): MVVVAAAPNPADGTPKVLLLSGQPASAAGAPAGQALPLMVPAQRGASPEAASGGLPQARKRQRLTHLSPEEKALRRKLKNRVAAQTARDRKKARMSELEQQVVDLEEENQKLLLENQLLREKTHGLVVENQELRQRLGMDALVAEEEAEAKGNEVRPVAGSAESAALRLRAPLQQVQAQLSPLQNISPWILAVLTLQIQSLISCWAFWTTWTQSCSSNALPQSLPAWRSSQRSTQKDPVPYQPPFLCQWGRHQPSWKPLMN
Oxysterols receptor LXR-beta (Homo sapiens), sequence (P55055 whole entry, looked up, the tested form may be a part): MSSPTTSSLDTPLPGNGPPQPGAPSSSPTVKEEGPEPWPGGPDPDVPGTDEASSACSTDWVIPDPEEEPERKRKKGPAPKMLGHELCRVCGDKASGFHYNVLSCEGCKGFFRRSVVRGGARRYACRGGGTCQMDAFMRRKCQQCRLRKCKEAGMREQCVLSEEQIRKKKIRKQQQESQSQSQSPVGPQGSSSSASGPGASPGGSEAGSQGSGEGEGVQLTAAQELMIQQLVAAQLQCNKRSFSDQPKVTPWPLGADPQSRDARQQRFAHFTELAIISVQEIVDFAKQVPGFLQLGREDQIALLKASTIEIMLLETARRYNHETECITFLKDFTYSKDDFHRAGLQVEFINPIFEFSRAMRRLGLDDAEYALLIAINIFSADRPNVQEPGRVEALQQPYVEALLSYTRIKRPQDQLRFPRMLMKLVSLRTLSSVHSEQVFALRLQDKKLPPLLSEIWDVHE
Glucocorticoid receptor (Homo sapiens), sequence (P04150 whole entry, looked up, the tested form may be a part): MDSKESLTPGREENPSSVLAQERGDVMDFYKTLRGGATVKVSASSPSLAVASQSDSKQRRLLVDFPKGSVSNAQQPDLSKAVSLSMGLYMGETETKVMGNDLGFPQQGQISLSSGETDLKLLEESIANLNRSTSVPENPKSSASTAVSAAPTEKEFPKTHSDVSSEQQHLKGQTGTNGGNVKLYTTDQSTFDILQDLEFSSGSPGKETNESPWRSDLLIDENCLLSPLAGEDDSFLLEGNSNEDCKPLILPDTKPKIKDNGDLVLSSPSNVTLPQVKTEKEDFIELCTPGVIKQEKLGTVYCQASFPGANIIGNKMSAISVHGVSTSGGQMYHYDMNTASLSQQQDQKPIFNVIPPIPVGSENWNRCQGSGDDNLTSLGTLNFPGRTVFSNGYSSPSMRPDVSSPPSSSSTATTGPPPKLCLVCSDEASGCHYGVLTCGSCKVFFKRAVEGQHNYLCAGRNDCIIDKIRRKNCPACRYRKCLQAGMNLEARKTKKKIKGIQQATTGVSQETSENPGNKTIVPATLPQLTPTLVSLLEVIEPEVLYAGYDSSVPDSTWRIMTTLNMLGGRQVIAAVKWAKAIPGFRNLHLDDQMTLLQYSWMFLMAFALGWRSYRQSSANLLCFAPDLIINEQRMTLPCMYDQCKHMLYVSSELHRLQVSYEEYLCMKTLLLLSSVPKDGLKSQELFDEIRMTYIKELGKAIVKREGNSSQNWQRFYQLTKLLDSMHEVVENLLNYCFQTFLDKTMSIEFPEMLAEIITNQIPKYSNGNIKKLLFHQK
Bile acid receptor (Homo sapiens), sequence (Q96RI1 whole entry, looked up, the tested form may be a part): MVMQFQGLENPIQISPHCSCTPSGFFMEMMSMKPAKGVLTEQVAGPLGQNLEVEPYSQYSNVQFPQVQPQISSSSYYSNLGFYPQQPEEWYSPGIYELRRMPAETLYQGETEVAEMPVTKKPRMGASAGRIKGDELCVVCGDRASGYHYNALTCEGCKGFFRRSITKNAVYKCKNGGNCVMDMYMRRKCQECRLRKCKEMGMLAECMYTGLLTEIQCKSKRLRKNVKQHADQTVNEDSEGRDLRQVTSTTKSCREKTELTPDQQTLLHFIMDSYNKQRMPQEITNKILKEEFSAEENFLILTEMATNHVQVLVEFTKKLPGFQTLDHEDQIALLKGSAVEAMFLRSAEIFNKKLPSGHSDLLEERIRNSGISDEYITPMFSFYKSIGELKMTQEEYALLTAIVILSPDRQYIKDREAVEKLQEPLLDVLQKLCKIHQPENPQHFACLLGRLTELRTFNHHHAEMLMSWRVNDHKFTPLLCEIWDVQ

In the case of `CCCCOCC`, the outcome in [1], in [2], in [3], in [4], in experiment [5] and in experiment [6] was inactive. The compound was called inactive in experiment [7], in experiment [8], in experiment [9], in experiment [10], in experiment [11] and in [12].

Consider `CCCCCCCCCCCCCCCC(=O)OC/C=C(C)/C=C/C=C(C)/C=C/C1=C(C)CCCC1(C)C`, for which the result in experiment [1], in [2], in experiment [4], in [5], in [6] and in experiment [13] was inactive. The call in [14], in [15], in [10] and in [11] was inactive. In [3], the AC50 is 2370 nM (active).

In the case of `COc1ccccc1N=Nc1c(S(=O)(=O)O)cc2cc(S(=O)(=O)O)cc(NC(C)=O)c2c1O`, the outcome in experiment [1], in experiment [2], in experiment [3], in [4], in experiment [16] and in experiment [5] was inactive. For the same compound, the result in experiment [6], in [7], in experiment [17], in experiment [14], in [18] and in experiment [9] was inactive. The outcome in experiment [11] and in experiment [12] was inactive.

As to `O=C1c2ccccc2C(=O)c2c(O)ccc(O)c21`, the result in experiment [1], in experiment [2], in experiment [3], in experiment [4], in experiment [5] and in experiment [6] was inactive. For the same compound, the call in [8], in [13], in experiment [14], in experiment [19], in [20] and in experiment [18] was inactive. Moreover, the call in experiment [15], in experiment [9], in experiment [10], in experiment [11] and in [12] was inactive.

Take `BrCc1cccc(Oc2ccccc2)c1`: the call in [1], in [2], in experiment [3], in experiment [4], in experiment [5] and in [6] was inactive. Moreover, the compound was classed as inactive in [7], in [8], in experiment [17], in [19], in experiment [18] and in [15]. For the same compound, the result in experiment [10], in experiment [11] and in experiment [12] was inactive.
